# Data published in PubChem BioAssay (NCI).
# This is part of a sample that, as a whole, favours compounds with a hit. Of some 83,000 tested, about 20% had one in any assay.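 Cells were grown in 96-well plates and exposed to the test compound at a single concentration for 48 hours; results are reported as percent growth, with values below 10 considered active.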 A number with no mark means an inactive call. Calls of active or inactive are those of the source.
# Test system: MDA-MB-435 melanoma
# Test: NCI-60 one-dose screen, 48 h (100 = growth as untreated, 0 = no growth, -100 = all killed)
# Settings: 10 µM unless noted
# Procedure: Growth inhibition of the MDA-MB-435 human Melanoma tumor cell line is measured as a screen for anti-cancer activity. Cells are grown in 96 well plates and exposed to the test compound for 48 hours. Compounds are tested at a single concentration, which is 10^-5 M for most compounds. The reported endpoint is percent growth (GI% or GIPRCNT), where numbers from 0 - 100% represent growth inhibition, and numbers from -100% - 0 represent cell death. For example, a value of 40 represents 60% growth inhibition. A value of 0 means no net growth occurred over the course of the experiment. A value of -40 indicates 40% of cells at the beginning of the experiment died by the end of the experiment. A value of -100 means all cells are dead at the end of the experiment.
# NCI-60 Human Tumor Cell Lines Screen was performed using the standard one-dose NCI protocol, which is described in more detail at https://dtp.cancer.gov/discovery_development/nci-60/default.htm.
# Compounds with GIPRCNT values below 10 were considered active. Activity score was based on GIPRCNT using the following formula: […]
# Score is 0 for GIPRCNT values of 100 or above, 50 for GIPRCNT values of 0, and 100 for GIPRCNT values of -100.
row,Structure (SMILES),growth
1,Cc1ccc(Nc2cc(=S)nc(N)[nH]2)cc1C,103%
2,COc1cccc(NC(=O)c2cccc(-c3cc(=O)c4c(OC)c(OC)c(OC)cc4o3)c2)c1,81.2%
3,COc1c(Cl)cc(Cl)c2ccc(C=C3C(=O)NC(=S)NC3=O)nc12,106%
4,CCCCc1ccc(Nc2nnc(SCC(=O)NC(=O)NCC)s2)cc1,104%
5,CCCC1C(C(=O)OCC)=C(N)Oc2cc(O)ccc21 (stereo not given),90.6%
6,Nc1c(C(=O)Nc2ccc(Cl)cc2)cc(-c2nc3ccccc3s2)c(=O)n1NS(=O)(=O)c1ccc(Cl)cc1,99.8%
7,Clc1ccc(N2N=C(c3cccc(Nc4ccncc4)c3)CC2c2ccc3c(c2)OCO3)cc1 (stereo not given),-77.6% (active)
8,N/C(=N\N=C\c1cc2ccccc2[nH]1)N/N=C/c1cc2ccccc2[nH]1,104%
9,COc1ccc(-c2c[nH]c(C(=O)O)c2-c2cc(OC)c3c(c2OC)OCO3)cc1,104%
10,COc1ccc(C(=O)c2cc3c(N)c(C(=O)Nc4cccc(Cl)c4C)sc3nc2C)cc1,-6.97% (active)
11,CCCCCCC/C=C/[C@H]1O[C@]2(O)C(=O)C=C3C[C@@H](O[C@@H]4O[C@H](CO)[C@@H](O)C(O)[C@@H]4O)C[C@@H]3[C@H]2C=C1C (stereo not given in full),-19.9% (active)
12,CCCCCCCC(=O)Nc1nc2[nH]c(CN3CCN(Cc4cccc(I)c4)CC3)c(CN3CCN(Cc4cccc(I)c4)CC3)c2c(=O)[nH]1,-75.8% (active)
13,COc1cccc(CNCCN2C(=O)c3ccc4c5c(ccc(c35)C2=O)C(=O)N(CCNCc2cccc(OC)c2)C4=O)c1,118%
14,Cc1cccc(Oc2ccc(Nc3ncnc4ccc(NC(=O)CNCCO)cc34)cc2Cl)c1,55.7%
15,Cc1c(C2=CCCCC2)c2ccccn2c1C(=O)c1cccc(S(=O)(=O)N2CCOCC2)c1,62.5%
16,COc1cc(C2CC(c3cccc(Nc4ccncc4)c3)=NN2c2cc(Cl)cc(Cl)c2)cc(OC)c1OC (stereo not given),-85% (active)
17,CC1(C)CN(c2cnc(C(=O)Nc3cc(F)cc4cccnc34)cn2)CCN1,85.9%
18,CCC(C)N(CCNc1cc(OC)cc2cccnc12)CCC(C)C (stereo not given),107%
19,COc1ccc2c(c1)OC1=C(C(=O)OC1)C2c1cc(OC)c(OC)c(OC)c1 (stereo not given),-38.5% (active)
20,COc1cc(C(=O)/C=C/c2c(C)n([O-])c3ccc(Cl)cc3[n+]2=O)cc(OC)c1OC,49.4%

row,Structure (SMILES),growth
1,CN(C)c1ccc(-c2c(C#N)c(N)n3nc(N)c(C#N)c3c2C#N)cc1,97%
2,CC1=CC2(C)/C=C(C)/C=C\CC(O)/C=C3/C=CC(=C4C(=O)OC2(CC1C)C4=O)OC3 (stereo not given),-50.1% (active)
3,COc1cccc(-c2nc3occn3c2-c2ccnc(NCCCNS(=O)(=O)c3cccc(F)c3)n2)c1,63.2%
4,O=C1/C(=C/c2ccc(O)cc2)COc2ccc(-c3ccccc3)cc21,60.7%
5,CCn1cc(C2NC(=O)c3ccccc3N2)c2cccc(C)c21 (stereo not given),-31.9% (active)
6,COc1ccc(C(=O)c2cc3c(N)c(C(=O)Nc4ccc(Br)cc4)sc3nc2C)cc1,63.6%
7,N#Cc1cc(-c2nc3ccccc3s2)c(=O)n(NS(=O)(=O)c2ccc(Cl)cc2)c1N,101%
8,COc1cc(COC(=O)CCCCC[P+](c2ccccc2)(c2ccccc2)c2ccccc2)c(OC)c2c1OCO2,41.8%
9,Cn1c(COC(=O)NCCc2ccccn2)nc2c(N3CCOCC3)nc(Cl)nc21,-83.3% (active)
10,c1ccc(N2N=C(c3cccc(Nc4ccncc4)c3)CC2c2ccc3c(c2)OCO3)cc1 (stereo not given),-73.2% (active)
11,CC(=O)c1c[nH]c2ccc(-c3ccnc(Nc4ccc(NC(=O)c5cccc(F)c5)c(CN5CCOCC5)c4)n3)cc12,-6.37% (active)
12,CC(=O)OC1CCC2(C)C(CCC3C4CC=C(C(C)=O)C4(C)OC(=O)CC32)C1 (stereo not given),20.4%
13,O=S(=O)(NCCCNc1nccc(-c2c(-c3ccc(F)c(O)c3)nc3sccn23)n1)c1ccc(F)cc1,-11.7% (active)
14,CS(=O)(=O)Nc1cc(-c2ccc3ncnc(Nc4ccc5[nH]ncc5c4)c3c2)cnc1Cl,75%
15,CN1CCN(c2ccc3nc(-c4cc(C(C)(C)C)c(O)c(C(C)(C)C)c4)[nH]c3c2)CC1,0.049% (active)
16,CNC(=O)NCC1OC(n2cnc3c(NC(=O)Nc4ccccc4)ncnc32)C(O[Si](C)(C)C(C)(C)C)C1O[Si](C)(C)C(C)(C)C (stereo not given),25.9%
17,C/C(=C(/c1ccccc1)c1ccc(OCC(O)CN2CCOCC2)cc1)c1ccccc1 (stereo not given),90.7%
18,Nc1nnc(C(=O)c2cnc3n(c2=O)CCCCC3)s1,106%
19,COc1ccc(-c2c(-c3ccccc3)noc2N)cc1OC,91%
20,O=S(=O)(NCCNc1nccc(-c2c(-c3ccc(F)c(O)c3)nc3sccn23)n1)c1ccccc1,34.1%
